FMDV inh – High Throughput Screening for Foot and Mouth Disease Virus Antivirals; Potency, µM (top dose mostly 57.9 µM), without a hit: at the top dose activity change, negative = inhibition, usual class: inhibitors; FMDV antiviral cell-based qHTS; 410,000 tested, 1.2% active; AID 1159524, 2015; calls by dose curve; tested in HEK293T cells; also: read-out not given here; potency is read from the fitted curve at half-maximal effect; nearly all actives have a fitted effect of over 45% in size
Lassa entry inh – qHTS for Inhibitors of binding or entry into cells for Lassa Virus | Lassa virus pseudotype entry inhibition, cell reporter | 300,000 tested, 1.2% active | Potency, µM (highest dose often 37.9 µM), without a hit: at the highest dose activity change, negative = inhibition, usual class: inhibitors; calls by dose curve; tested in HEK293 cells; also: potency is read from the fitted curve at half-maximal effect; nearly all actives have a fitted effect of over 50% in size
HCV inh – qHTS Assay for Inhibitors of Hepatitis C Virus (HCV) | Huh7.5.1 HCVcc-Cre infection, luciferase reporter, 44 h | AID 651820, 2012 | Potency, µM (highest dose often 41.8 µM), for the others: at the top dose activity change, negative = inhibition, actives largely listed as inhibitors | 340,000 tested, 3.4% active; active = well fitted inhibition curve with a large enough effect; inconclusive = small, poorly fitted or top-dose-only effect, or another doubt; inactive = no such curve, though single readings can be large or run the other way; also: potency is read from the fitted curve at half-maximal effect
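Seed cells (1,000/well) for 4 h; treat with compound and infect with HCVcc-Cre, moi about 0.5. Incubate 44 h, then detect luciferase activity.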
MARV entry inh – qHTS for inhibitors of binding or entry into cells for Marburg Virus. Potency, µM (titrated, usually from 37.8 µM), inactives show at the top dose activity change, negative = inhibition, most hits filed as inhibitors. Marburg virus pseudotyped entry inhibition, cell reporter. 300,000 tested, 1.8% active; calls by dose curve; tested in HEK293 cells; also: potency is read from the fitted curve at half-maximal effect
HCMV inh – qHTS Assay for inhibitors of the human cytomegalovirus (HCMV); 410,000 tested, 4.5% active; activity change, negative = inhibition, % at 57.5 µM; HFF cells, HCMV-luciferase reporter, 72 h; stronger effect = lower value; AID 1259415, 2018; in the data active = activity change below about -60%; inconclusive = no clear call, values can overlap the other calls; inactive = above about -39%
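Two compound doses tested in HFFs infected with HCMV-luciferase, MOI 1 PFU/cell, 72 h at 37C. Lysate luminescence read with OneGlo; data normalized against buffer-only and 10uM Salinomycin inhibitor controls.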
* marks the source's active call; other numbers are inactive results; ? = inconclusive; nt = no result shown; ! = a repeat was not active; [ ] = remark or other dose. Hits are enriched below; roughly 7.9% of the tested compounds scored in any of these assays. % is scaled to controls: 0 for no effect and ±100 for the full control effect.

SMILES	FMDV inh	Lassa entry inh	HCV inh	MARV entry inh	HCMV inh
COc1ccc(C(=O)NCCn2cc(SCC(=O)Nc3cc(C)on3)c3ccccc32)cc1OC	-24%	-19%	?	?	39
COc1ccc(Nc2cc(C)nc3nc(C)nn23)cc1Cl	?	nt	2%	nt	19
O=C(NC(=S)N1CCCC(C(F)(F)F)C1)c1ccc(F)cc1 (stereo not drawn)	3%	-14%[46.1 µM]	9%	5%[46.1 µM]	-66*
CCC1CN(CCNC(=O)c2ccnc(Cl)c2)Cc2cc(OC)ccc2O1 (stereo not drawn)	66%	nt	nt	nt	nt
O=C(Nc1cccc(C(F)(F)F)c1)c1cnn(-c2cccc(F)c2)c1C1CCNCC1	-18%	38%[46.1 µM]	nt	nt	-77*
COc1ccc(-c2c[n+](CC(=O)c3ccccc3)c3n2CCCCC3)cc1	-26%	nt	?	nt	?
CN(Cc1ccccc1)C(=O)c1ccc(NC(=O)Cc2ccc(NC(=O)C3CCCN(C(=O)CCc4ccccc4)C3)cc2)cc1 (stereo not drawn)	?	nt	2.2µM*	nt	-67*
COc1ccc(-n2c(-c3ccc(Cl)cc3)c[n+]3c2CCCCC3)cc1	0%	nt	-8%	3%	-80*
Fc1ccccc1CCNc1c2c(nc3ncnn13)CCCC2	-25%	-14%[46.1 µM]	?	6.3µM*	-77*
O=C(O)CN(c1cccc(C(F)(F)F)c1)S(=O)(=O)c1ccccc1	6%	-1%	14%	14%[46.1 µM]	5
O=C(Nc1ccccc1F)N1CC(=O)N2[C@H](CO)[C@@H](c3ccc(Br)cc3)[C@@H]2C1	nt	nt	nt	nt	1
CCOC(=O)C(O)(c1ccc(NC(=S)NC(=O)c2ccc(Cl)cc2Cl)cc1)C(F)(F)F (stereo not drawn)	-2%	?	?	?	32
COc1ccc(NC(=O)Nc2cccc3ccccc23)cc1S(N)(=O)=O	8%	4µM*	18%	10%[46.1 µM]	-5
COc1ccc(S(=O)(=O)NCc2ccc3c(c2)CCN3C(C)=O)cc1OC	-6%	?	nt	nt	-8
COc1ccc(OC)c(NC(=O)C2CC(=O)N(CCc3ccc(F)cc3)C2)c1 (stereo not drawn)	9%	2%	6%	-15%[46.1 µM]	nt
O=C(NCC1CCCCN1)c1cc(OCC(F)(F)F)ccc1OCC(F)(F)F (stereo not drawn)	0%	?	10µM*	?	0
C[C@H](C(=O)N[C@H](CO)c1ccccc1)N1Cc2ccc(N3CCOCC3)nc2C1=O	nt	nt	nt	nt	-5
S=C(Nc1ccc(CN2CCCCC2)cc1)Nc1cccc(Cl)c1Cl	-3%	?	?	11µM*	-27
COc1ccc(-c2nc3ccccc3n3c(-c4cccc(C)c4)c4c(=O)n(C)c(=O)n(C)c4c23)cc1OC	?	2%[46.1 µM]	nt	2%[46.1 µM]	?
Cc1ccc(N(C)C(=O)c2noc3c2CCCCC3)cc1C	8%	1%[46.1 µM]	nt	nt	-39
C=CCN1c2ccccc2[C@]23CCC(=O)N(CCOC)C2=NC(C(=O)OC)=C(C(=O)OC)[C@H]13	nt	?	nt	13%[14.2 µM]	nt
CN(C)CCCNC(=O)CCC1CCCCC1	-11%	14%	8%	6%	-107*
COCc1cc(C2SCC(=O)Nc3c2c(=O)[nH]n3C(C)C)ccc1OC (stereo not drawn)	-8%	1%	5.6µM*	0%[46.1 µM]	12
O=C(CCl)NCCNC(=O)c1cc(OCC(F)(F)F)ccc1OCC(F)(F)F	-13%	-4%	22µM*	?	-78*
CCn1ccnc1CNC(=O)CC1C(=O)NCCN1Cc1ccc(OC)cc1OC (stereo not drawn)	3%	nt	8%	nt	-28
SMILES	FMDV inh	Lassa entry inh	HCV inh	MARV entry inh	HCMV inh
C=CCn1c(C)cc(C(=O)CN2NS(=O)(=O)c3ccccc3C2=O)c1C	5%	nt	?	nt	-74*
CCCN(CCC)C(=O)CSc1nc2ccccc2c(=O)n1C1CCCC1	-15%	-29%	11µM*	?	?
CCOC(=O)c1ccc(NC(=S)N(CCCN2CCN(C)CC2)Cc2cccs2)cc1	9%	nt	?	?	8
COc1ccc(CNC(=O)CN(C)S(=O)(=O)c2ccc(Br)s2)cc1	25%	-9%	-3%	6%[46.1 µM]	0
C[CH2][Hg][S]c1ccccc1C(=O)O	28µM*	nt	-62%	nt	-95*
CCOC(=O)Cc1csc(NC(=O)c2c(C)noc2C)n1	-28%	nt	-8%	nt	-99*
COc1ccc(N2CCN(C(c3cc(OC)ccc3OC)c3nnnn3Cc3ccco3)CC2)cc1 (stereo not drawn)	22%	?	12%	10µM*!	-33
CCOc1ccc(S(=O)(=O)NCc2ccncc2)cc1NC(=O)c1ccccc1	-11%	?	1.8µM*	3.5µM*	-87*
CCn1cc(CNCc2ccc(OCC(O)CN(C)Cc3ccccc3)cc2)cn1 (stereo not drawn)	-14%	-30%	10µM*	?	nt
CN(C)CCCNc1ncnc2oc(-c3ccccc3)c(-c3ccccc3)c12	-23%	?	3.5µM*	8.9µM*	?
O=C(c1ccc2c(c1)N(Cc1ccc(F)cc1)C(=O)c1ccccc1S2=O)N1CCC(Cc2ccccc2)CC1 (stereo not drawn)	-13%	?	nt	?	-78*
O=C1NC(=S)N(c2ccccc2)C(=O)/C1=C/c1ccco1	35µM*	21%[46.1 µM]	21%	?	39
CCOC(=O)c1sc(NC(=O)c2nc3ncccn3n2)c(C(=O)OC(C)C)c1C	8%	2%[46.1 µM]	nt	nt	-2
CC(=O)c1ccc(NC(=O)C2CCN(c3nnc(C)c4c(C)n(-c5ccccc5)nc34)CC2)cc1	-16%	23%[46.1 µM]	nt	nt	0
FC(F)Oc1ccc(-c2c[n+]3c(n2-c2ccccc2)CCCCC3)cc1	-22%	nt	5%	nt	?
CC(=O)c1ccc(S(=O)(=O)N(C)CC(=O)NCC2CCCCC2)cc1	18%	13%[46.1 µM]	6%	-10%[46.1 µM]	9
COc1ccc(N2CCN(C(=O)c3ccc(C)c(NC(=O)C4=C(C)OCCS4)c3)CC2)cc1	-10%	nt	5%	nt	-17
C=CCn1c(C)cc(C(=O)Cn2ncc(Cl)c(Cl)c2=O)c1C	?	?	13µM*	?	-98*
CCSc1ncc(Cl)c(C(=O)N(Cc2ccccc2)Cc2ccco2)n1	-15%	16%[46.1 µM]	nt	2%[46.1 µM]	-100*
CCCC(=O)OCCNc1cc(SCCC(=O)OC)c2nonc2c1[N+](=O)[O-]	-14%	9%	28%	?	12
COc1ccc(S(=O)(=O)NCc2ccncc2)cc1NC(=O)c1ccccc1	-19%	-5%	-3%	?	-79*
O=C(OCn1ncc(Cl)c(Cl)c1=O)c1ccccc1Cl	10µM*	6.5µM*	4µM*	4.6µM*	-103*
Cc1ccc(NC(=O)Cn2cc(S(=O)(=O)NC(C)C)c(S(=O)(=O)NC(C)C)c2)cc1Cl	-6%	-10%[46.1 µM]	nt	nt	-3
COc1ccc(N(CC(=O)N/N=C/c2ccc(N(C)C)cc2)S(=O)(=O)c2ccccc2)cc1	1%	?	-27%	?	11
O=C(NCc1ccc(Cl)cc1)C1CCN(S(=O)(=O)Cc2ccccc2)CC1	-19%	16%[46.1 µM]	nt	-14%[46.1 µM]	-16
COc1ccc(S(=O)(=O)CC(=O)c2cc(C)c(O)c(C)c2)cc1	-5%	nt	-6%	nt	-39

Screening data from PubChem.
